# Bioassay records from PubChem BioAssay.
# PAX8 inh HTS: inhibitors of PAX8 transcriptional activity in RMG-I cells; RMG-I TPO-luciferase reporter, SteadyGlo, 24 h; inhibition, % at 12.6 µM; 1.2% of 360,000 active; AID 652154;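 active means mean replicate inhibition at least 60% with every replicate also reaching 60%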;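 further: luciferase light reporting Pax8 driven TPO promoter activity; plate controls were median of neutral control wells for no effect and mitoxantrone controls for full effect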
# EWS-Fli block: EWS/Fli transcriptional activity inhibition | A673 NR0B1-luciferase reporter, viability-normalised | inhibition, % at 12.6 µM | 0.67% of 350,000 active | AID 651661;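 active means mean inhibition of at least 50% after viability correction, with every replicate also passing that limit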;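 further: firefly luciferase signal divided by Alamar Blue viability fluorescence both relative to DMSO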
# Shn3 3UTR inh: inhibitors of Schnurri-3 3'UTR reporter in osteoblasts | 0.52% of 360,000 active | Clone20 osteoblast Shn3 3'UTR firefly luciferase, 24 h | inhibition, % at 12.5 µM;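 active means mean inhibition of at least 75% with every replicate also reaching 75%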;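 further: 0% = median of neutral control wells and 100% = pilot-screen positive control compound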
# EBV LMP1 NFkB: reduces LMP1-driven NF-kappaB luciferase signal. LMP1-induced NF-kappaB luciferase reporter cells, luminescence. inhibition, % at 12.5 µM. 0.69% of 350,000 active. AID 504558; in the data active means inhibition above about 41%;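 further: 0% = neutral control wells and 100% = reference inhibitor control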
# LGR2 inh: inhibitors of bursicon-induced Drosophila LGR2 receptor cAMP signaling | HEK293 LGR2, CRE-luciferase, bursicon-stimulated, 4 h | inhibition, % at 9.99 µM | 0.35% of 380,000 active;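 active means drop in luminescence signal, shown as inhibition above about 50% in the replicate tests, limit read from the data, passing the limit was not always enough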;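 further: agonist challenge used bursicon conditioned medium at about half maximal strength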
# MITF TRPM1 inh: inhibitors of MITF-driven TRPM1 promoter in melanoma cells. SK-MEL-5 TRPM1 promoter luciferase, 24 h. 0.83% of 330,000 active. inhibition, % at 12.5 µM;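 active means mean inhibition across replicates of 60% or more, whatever share of single replicates reaches that level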
# An asterisk follows results filed as active; . = no result shown. Sampled rows, rich in hits. Any-hit rate of the full collection: about 2.2%.
SMILES,PAX8 inh HTS,EWS-Fli block,Shn3 3UTR inh,EBV LMP1 NFkB,LGR2 inh,MITF TRPM1 inh
CCN1CCN(CCNC(=O)c2ccc3nc(-c4cccc(C)c4)c(-c4cccc(C)c4)nc3c2)CC1,7,21,5,-6,10,87*
Cc1ccc(S(=O)(=O)Nc2ccc3c(c2)C(=O)N([C@@H](C)CO)C[C@@H](C)[C@@H](CN(C)S(=O)(=O)c2ccc(Cl)cc2)OCCCC[C@@H](C)O3)cc1,83*,10,.,.,28,.
CCOc1cc(/C=C2/C(=N)N3N=C(CC)SC3=NC2=O)ccc1OC(=O)c1ccco1,0,.,12,43*,17,9
O=C(CNS(=O)(=O)c1c(Cl)cccc1Cl)OCC(=O)c1ccc[nH]1,75*,-3,5,-7,-4,5
COc1ccccc1C#Cc1ccc([C@H]2[C@H]3CN(C(=O)C4CC4)CCCCN3[C@H]2CO)cc1,11,2,.,.,.,.
CC(=O)NC(CCS(C)(=O)=O)C(=O)Nc1c(F)cccc1F (stereo unspecified),.,.,12,72*,23,-6
C[C@@H]1CN([C@H](C)CO)S(=O)(=O)c2ccc(-c3ccccc3)cc2O[C@@H]1CN(C)C(=O)c1ccc2c(c1)OCO2,30,9,.,.,2,.
O=C(Cc1cccnc1)N1CC2(C1)[C@@H](c1ccccc1)[C@@H](CO)N2C(=O)C1CC1,.,1,.,.,18,.
COCC(=O)N1C[C@H](C)[C@H](OC)CN(C)C(=O)c2ccc(NC(=O)Nc3cccc(F)c3)cc2OC[C@@H]1C,.,56*,.,.,5,.
O=C(C[C@@H]1CC[C@@H](NC(=O)c2cccnc2)[C@H](CO)O1)NCc1ccncn1,-3,6,.,.,5,.
C=C1C(=O)C23C(O)C1CCC2C12COC3(O)C(O)C1C(C)(C)CCC2O (stereo unspecified),.,68*,83,.,.,.
COc1ccc(-c2nnc(NC(=O)c3ccc(S(=O)(=O)N4CCCc5ccccc54)cc3)o2)cc1,.,.,40,49*,.,30
Cc1ccc(N/C=C/C(=O)c2cccs2)cc1C,-2,40,25,-2,63*,-1
Clc1ccc(OCc2nc(-c3ccccn3)no2)c(Br)c1,-53,24,-12,6,69*,.
Cc1cc[n+](C2=C([O-])c3ccccc3C(=O)/C2=N\S(=O)(=O)c2cccs2)cc1C,20,-2,1,5,-23,28
C[C@@H]1CN([C@H](C)CO)C(=O)Cc2cc(NS(=O)(=O)c3ccc(Cl)cc3)ccc2O[C@H]1CN(C)C,-21,8,.,.,-1,.
CCC(=O)Nc1ccc2c(c1)C(=O)N(C)C[C@@H](OC)[C@H](C)CN(C(=O)C1CCC1)[C@@H](C)CO2,.,9,.,.,-31,.
COc1ccc(F)cc1C1=CC(=O)C[C@H](c2ccc3c(c2)OCO3)C1,-2,53*,1,0,3,27
Cc1ccccc1-c1ccc2c(c1)O[C@@H](CN(C)Cc1ccncc1)[C@H](C)CN([C@H](C)CO)S2(=O)=O,.,66*,.,.,0,.
CCOc1ccc(CCN2C(=S)N([C@@H](Cc3ccc(O)cc3)CN3CCC[C@@H]3CN3C(=S)NC[C@@H]3CC(C)C)C[C@@H]2Cc2ccc(O)cc2)cc1,98*,34,17,.,2,.
CC1=Nc2cc(C(=O)NCC3CCCO3)ccc2Sc2ccc(Br)cc21 (stereo unspecified),24,55*,.,6,-11,21
CCOC(=O)c1ccc(CC(=O)c2ccc(O)cc2O)o1,.,.,-16,51*,.,49
O=C(N[C@H]1CC[C@@H](CCn2cc(-c3ccccn3)nn2)O[C@H]1CO)c1cccnc1,-43,6,.,.,13,.
CC(C)C(=O)Nc1ccc2c(c1)C(=O)N(C)[C@@H]1CC[C@@H](CC(=O)Nc3ccccc3)O[C@@H]1CO2,-9,.,.,.,15,.
